The values below come from PubChem BioAssay (EPA / NIEHS).

The structures appear in SMILES notation. The source made the active and inactive calls. How the source made its calls: active means hit-call score of the fitted dose curve at least 0.9, where 1 is the maximum; inactive means score below 0.9.

Read-out in experiment [1]: Interleukin-1 alpha (IL1a), IL1A (gene 3552)
In words: BSK_KF3CT_IL1a: BioMAP Diversity Plus: KF3CT Assay for Interleukin-1 alpha (IL1a) Biomarker Activity (AID 2283070). As to conditions: primary human keratinocytes with fibroblasts; actives raise or lower the signal. The method in brief: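 Primary skin co-culture (keratinocytes, foreskin fibroblasts), 24 h exposure; ELISA for IL-1a; bidirectional curve fit vs DMSO.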

Read-out in experiment [2]: TIMP metallopeptidase inhibitor 2 (TIMP2), TIMP2 (gene 7077)
In words: BSK_KF3CT_TIMP2: BioMAP Diversity Plus: KF3CT Assay for TIMP metallopeptidase inhibitor 2 (TIMP2) Biomarker Activity (AID 2283071). Conditions: primary human keratinocytes with fibroblasts; actives raise or lower the signal. The method in brief: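 ELISA readout of TIMP-2 in keratinocyte plus foreskin fibroblast co-cultures (human skin primary cells), 24 h post-dose. Gain or loss of signal fitted relative to DMSO.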

Read-out in experiment [3]: Transforming growth factor beta 1 (TGFb1), TGFB1 (gene 7040)
In words: BSK_KF3CT_TGFb1: BioMAP Diversity Plus: KF3CT Assay for Transforming growth factor beta 1 (TGFb1) Biomarker Activity (AID 2283072). As to conditions: primary human keratinocytes with fibroblasts; actives raise or lower the signal. The method in brief:
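Read-out: ELISA for TGF-b1 in keratinocyte/foreskin fibroblast human skin co-culture, 24 h after dosing; bidirectional curve fit vs DMSO baseline; gain or loss of signal scored.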

Read-out in experiment [4]: C-C motif chemokine 2 (Homo sapiens) (UniProt P13500)
In words: BSK_KF3CT_MCP1: BioMAP Diversity Plus: KF3CT Assay for Monocyte Chemoattractant Protein 1 (MCP1/CCL2) Biomarker Activity (AID 2283073). Conditions: primary human keratinocytes with fibroblasts; actives raise or lower the signal. The method in brief:
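ELISA read-out of MCP-1, 24 h post-dose, in primary human skin keratinocytes co-cultured with fibroblasts. Parallel SRB staining monitors cytotoxicity; changes fitted both directions relative to DMSO.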

Read-out in experiment [5]: Matrix Metallopeptidase 9 (MMP9), MMP9 (gene 4318)
In words: BSK_KF3CT_MMP9: BioMAP Diversity Plus: KF3CT Assay for Matrix Metallopeptidase 9 (MMP9) Biomarker Activity (AID 2283074).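 On AC50: MMP9 protein level quantified by ELISA in the co-culture.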 As to conditions: primary human keratinocytes with fibroblasts; actives raise or lower the signal. The method in brief:
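ELISA read-out of MMP-9 at 24 h post-dosing in a co-culture of human skin keratinocytes and foreskin fibroblasts. Gain or loss of signal was fitted in both directions against DMSO.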

Read-out in experiment [6]: urokinase plasminogen activator (uPA), PLAU (gene 5328)
In words: BSK_KF3CT_uPA: BioMAP Diversity Plus: KF3CT Assay for urokinase plasminogen activator (uPA) Biomarker Activity (AID 2283075). Conditions: primary human keratinocytes with fibroblasts; actives raise or lower the signal. The method in brief: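 Skin co-culture (keratinocytes + foreskin fibroblasts), human primary; 24 h post-dose; uPA by ELISA; gain/loss fit vs DMSO baseline.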

Read-out in experiment [7]: CD40, CD40 (gene 958)
In words: BSK_LPS_CD40: BioMAP Diversity Plus: LPS Assay for CD40 Biomarker Activity (AID 2283076). As to conditions: primary human HUVEC with PBMC; actives raise or lower the signal. The method in brief: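 In the LPS system of human endothelial cells with peripheral blood mononuclear cells, CD40 levels were read by ELISA 24 h post-treatment. Signal changes in either direction were fitted against the DMSO baseline, with parallel SRB protein staining.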

Read-out in experiment [8]: E-selectin (Homo sapiens) (UniProt P16581)
In words: BSK_LPS_Eselectin: BioMAP Diversity Plus: LPS Assay for Eselectin Biomarker Activity (AID 2283077). As to conditions: primary human HUVEC with PBMC; actives raise or lower the signal. The method in brief: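 E-selectin ELISA on LPS-stimulated endothelial cell/PBMC co-cultures, read 24 h post-treatment; gains and losses fitted against DMSO. Parallel SRB staining (0.1% SRB after 10% TCA fixation, 560 nm) flags overt cytotoxicity.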

Experiment [9] in a line: BSK_LPS_SRB: Viability Assessment in the BioMAP Diversity Plus: LPS Assay (AID 2283079).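 Further: total protein by sulforhodamine B absorbance as a cytotoxicity measure; measured one day after compound addition.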 Conditions: primary human HUVEC with PBMC. The method in brief: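 SRB viability endpoint: cells fixed with 10% TCA, stained with 0.1% SRB, read at 560 nm, 24 h post-dose. HUVEC/PBMC co-culture; signal change in either direction scored relative to DMSO.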
Read-out in experiment [10]: Interleukin-1 alpha (IL1a), IL1A (gene 3552)
In words: BSK_LPS_IL1a: BioMAP Diversity Plus: LPS Assay for Interleukin-1 alpha (IL1a) Biomarker Activity (AID 2283080). As to conditions: primary human HUVEC with PBMC; actives raise or lower the signal. The method in brief: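 Readout is IL-1a level by ELISA, 24 h post-dose, fitted as gain or loss relative to DMSO. System: LPS-activated human primary co-culture of vascular endothelium and peripheral blood mononuclear cells, with parallel SRB total-protein cytotoxicity.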

Read-out in experiment [11]: Monocyte Chemoattractant Protein-1 (MCP1), CCL2 (gene 6347)
In words: BSK_LPS_MCP1: BioMAP Diversity Plus: LPS Assay for Monocyte Chemoattractant Protein-1 (MCP1) Biomarker Activity (AID 2283081). As to conditions: primary human HUVEC with PBMC; actives raise or lower the signal. The method in brief:
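Secreted MCP-1 read by ELISA at 24 h post-dosing in an LPS-activated co-culture of endothelial cells with peripheral blood mononuclear cells. Fits run in both directions, DMSO as baseline; parallel SRB staining tracks overt cytotoxicity.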

Experiment [12] can be described thus: BSK_LPS_PGE2: BioMAP Diversity Plus: LPS Assay for Prostaglandin E2 (PGE2) Biomarker Activity (AID 2283082). As to conditions: primary human HUVEC with PBMC; actives raise or lower the signal. The method in brief:
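ELISA read-out of PGE2 from human umbilical vein endothelial cells co-cultured with peripheral blood mononuclear cells under LPS, 24 h post-dose. Gain or loss of signal scored relative to DMSO baseline.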

Read-out in experiment [13]: Macrophage colony-stimulating factor (MCSF), CSF1 (gene 1435)
In words: BSK_LPS_MCSF: BioMAP Diversity Plus: LPS Assay for Macrophage colony-stimulating factor (MCSF) Biomarker Activity (AID 2283083). As to conditions: primary human HUVEC with PBMC; actives raise or lower the signal. The method in brief: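 Bidirectional fitting against DMSO was applied to M-CSF levels read by ELISA at 24 h post-dose. The system pairs human umbilical vein endothelium with peripheral blood mononuclear cells; parallel SRB staining tracked cytotoxicity.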

Read-out in experiment [14]: Tumor necrosis factor (Homo sapiens) (UniProt P01375)
In words: BSK_LPS_TNFa: BioMAP Diversity Plus: LPS Assay for Tumour Necrosis Factor alpha (TNFa) Biomarker Activity (AID 2283085). As to conditions: primary human HUVEC with PBMC; actives raise or lower the signal. The method in brief: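 HUVEC/PBMC co-culture, LPS-stimulated; 24 h post-dose; TNFa by ELISA; gain or loss of signal fitted bidirectionally vs DMSO baseline.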

Read-out in experiment [15]: Vascular cell adhesion molecule 1 (VCAM1), VCAM1 (gene 7412)
In words: BSK_LPS_VCAM1: BioMAP Diversity Plus: LPS Assay for Vascular cell adhesion molecule 1 (VCAM1) Biomarker Activity (AID 2283086). As to conditions: primary human HUVEC with PBMC; actives raise or lower the signal. The method in brief: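 ELISA read-out of VCAM-1 at 24 h post-dosing in an LPS-driven HUVEC/PBMC primary human co-culture; gain or loss of signal fitted bidirectionally against DMSO baseline. Cytotoxicity tracked in parallel cultures by SRB total-protein staining.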

Read-out in another experiment: CD38, CD38 (gene 952)
In words: BSK_SAg_CD38: BioMAP Diversity Plus: SAg Assay for CD38 Biomarker Activity (AID 2283087). As to conditions: primary human HUVEC with PBMC; actives raise or lower the signal. The method in brief:
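Measures CD38 on a human endothelial/PBMC co-culture driven by SEB and TSST-1, 24 h after compound exposure, using ELISA with fluorescence detection; DMSO defines baseline for bidirectional curve fitting.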

Read-out in another experiment: CD69, CD69 (gene 969)
In words: BSK_SAg_CD69: BioMAP Diversity Plus: SAg Assay for CD69 Biomarker Activity (AID 2283089). Conditions: primary human HUVEC with PBMC; actives raise or lower the signal. The method in brief:
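ELISA, fluorescence read-out: CD69 on human umbilical vein endothelial cell + PBMC co-culture, 24 h post-dosing. Gain or loss of signal fitted bidirectionally against DMSO baseline.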

Read-out in experiment [16]: CD40, CD40 (gene 958)
In words: BSK_SAg_CD40: BioMAP Diversity Plus: SAg Assay for CD40 Biomarker Activity (AID 2283088). Conditions: primary human HUVEC with PBMC; actives raise or lower the signal. The method in brief: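 CD40 is measured by fluorescence ELISA in an endothelial/PBMC primary human co-culture at 24 h post-dose. Fitting is bidirectional, DMSO baseline. Parallel SRB staining (560 nm) flags cytotoxicity.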

Tumor necrosis factor (Homo sapiens), sequence (P01375 whole entry, looked up): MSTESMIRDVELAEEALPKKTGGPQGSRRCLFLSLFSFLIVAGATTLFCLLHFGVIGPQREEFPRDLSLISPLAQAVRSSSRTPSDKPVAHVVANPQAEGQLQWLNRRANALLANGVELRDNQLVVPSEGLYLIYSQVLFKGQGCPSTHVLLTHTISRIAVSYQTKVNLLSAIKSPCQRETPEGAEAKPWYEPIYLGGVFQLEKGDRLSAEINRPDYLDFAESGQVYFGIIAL
E-selectin (Homo sapiens), sequence (P16581 whole entry, looked up): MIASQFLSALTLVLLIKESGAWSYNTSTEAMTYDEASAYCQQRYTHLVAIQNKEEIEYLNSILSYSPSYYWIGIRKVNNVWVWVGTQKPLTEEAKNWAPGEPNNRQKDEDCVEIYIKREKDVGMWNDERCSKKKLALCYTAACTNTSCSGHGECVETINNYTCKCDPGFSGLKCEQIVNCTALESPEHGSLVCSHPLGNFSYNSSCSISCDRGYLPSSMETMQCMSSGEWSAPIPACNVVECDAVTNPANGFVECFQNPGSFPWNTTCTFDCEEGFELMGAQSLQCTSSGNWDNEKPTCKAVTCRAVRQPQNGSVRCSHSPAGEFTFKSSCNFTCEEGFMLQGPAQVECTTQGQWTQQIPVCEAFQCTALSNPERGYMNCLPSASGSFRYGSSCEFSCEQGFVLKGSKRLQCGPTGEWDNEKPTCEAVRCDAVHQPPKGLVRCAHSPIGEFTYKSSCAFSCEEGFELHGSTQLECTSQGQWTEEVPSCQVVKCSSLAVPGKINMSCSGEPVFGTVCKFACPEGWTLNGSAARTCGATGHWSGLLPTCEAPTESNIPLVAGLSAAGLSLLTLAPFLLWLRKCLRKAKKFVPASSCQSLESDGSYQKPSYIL

`Fc1ccc(Br)cc1`: the outcome in experiment [1], in experiment [2], in experiment [3], in [4], in experiment [5] and in experiment [6] was inactive. The outcome was “inactive” in the experiment with CD40, CD40 (gene 958) [7]; “inactive” in experiment [8]; “inactive” in experiment [9]; “inactive” in [10]; “inactive” in experiment [11]; “inactive” in experiment [12]. Besides, the outcome is “inactive” in experiment [13]; “inactive” in experiment [14]; “inactive” in experiment [15]; “inactive” with CD38, CD38 (gene 952); “inactive” in the experiment with CD69, CD69 (gene 969).
In general, AC50 refers to the concentration at which the activity in the assay is half-maximal. As to `c1ccc2sc(SSN3CCOCC3)nc2c1`, the AC50 was 12.2 µM (active) in [1]; 12.2 µM (active) in experiment [4]; 12.6 µM (active) in [5]; 12.9 µM (active) in experiment [6]; 12.2 µM (active) in experiment [13]; 20 µM (active) with CD38, CD38 (gene 952). For the same molecule, the outcome was “inactive” in experiment [2]; “inactive” in experiment [3]; “inactive” with CD40, CD40 (gene 958) [7]; “inactive” in [8]; “inactive” in [9]; “inactive” in experiment [10]. The outcome in experiment [11] was “inactive”; in experiment [12] it was “inactive”; in experiment [14] it was “inactive”; in experiment [15] it was “inactive”; in the experiment with CD69, CD69 (gene 969), “inactive”.
On to `CCCCCCC=O`, for which the result in experiment [1], in [2], in experiment [3], in [4], in experiment [5] and in [6] was inactive. Further, the outcome with CD40, CD40 (gene 958) [7] was “inactive”; in experiment [8], “inactive”; in experiment [9], “inactive”; in [10], “inactive”; in experiment [11] it was “inactive”; in experiment [12], “inactive”. Moreover, the outcome in experiment [13] is “inactive”; in [14], “inactive”; in experiment [15], “inactive”; with CD38, CD38 (gene 952), “inactive”; with CD40, CD40 (gene 958) [16], “inactive”; with CD69, CD69 (gene 969), “inactive”.
